Assay results taken from PubChem BioAssay (Tox21).
Records with an inconclusive call do not appear. Unmarked numbers belong to inactive results. Active and inactive are the calls of the source. Calls come from the whole dose curve.

biological target: Thyrotropin receptor (Homo sapiens) (UniProt P16473); test: qHTS assay to identify small molecule antagonists of the thyroid stimulating hormone receptor (TSHR) signaling pathway (AID 1259385); conditions: TSHR-HEK293 cAMP HTRF, TSH-stimulated antagonist mode; series mostly up to 92.4 µM; note: nearly all actives have a fitted effect of over 20% in size
Source text: U.S. Tox21 Program National Center for Advancing Translational Sciences [NCATS] NIH Chemical Genomics Center [NCGC] U.S. Environmental Protection Agency [EPA] National Institutes of Environmental Health Sciences [NIEHS] National Toxicology Program [NTP] U.S. Food and Drug Administration [FDA] Tox21 Assay Overview: TSHR is the receptor for thyrotropin (thyroid stimulating hormone or TSH), a member of the glycoprotein hormone family. TSH is released by the anterior pituitary gland and is the main regulator of thyroid gland growth and development. Upon binding circulating thyrotropin, a G-protein signal cascade activates adenylyl cyclase and […] cAMP concentration is increased. cAMP is a key second messenger involved extensively in cellular signal transduction pathways associated with the majority of G-protein coupled receptors (GPCRs). The activation of these GPCRs by neurotransmitters, lipids, nucleotides, peptides and hormones results in the activation or the inhibition of plasma membrane-bound adenylate cyclase through heterotrimeric G-proteins. A cell-based TSHR assay can be used to screen chemical compounds that modulate TSHR either in agonist or antagonist mode.
Tox21 Assay Protocol Summary: TSHR-Hek293 cells were dispensed at 800 cells/4uL/well in 1536-well white plates using a Multidrop dispenser. After the assay plates were incubated at a 37C/5% CO2 incubator for 18 hrs, 23 nL of compounds dissolved in DMSO, positive controls or DMSO only was transferred to the assay plate by a pin tool, followed by 1 ul medium containing Ro20-1724. For the antagonist mode screening, 1 uL of TSH was added on the top of the cell/compound mixtures to achieve a final agonist concentration of 1.5 ng/mL. After 30 min of incubation at room temperature, 2.5 ul/well of cAMP-d2 and 2.5 ul/well of anti-cAMP-cryptate were added respectively into the assay plates using a Flying Reagent Dispenser. The plates were incubated at room temperature for 1 hr. The fluorescence intensity in the plates was measured using an Envision plate reader. Each test compound was measured at 15 concentrations and in triplicates.
% is set by controls: 0 for no effect and ±100 for the full control effect.

Thyrotropin receptor (Homo sapiens), sequence (P16473 whole entry, looked up): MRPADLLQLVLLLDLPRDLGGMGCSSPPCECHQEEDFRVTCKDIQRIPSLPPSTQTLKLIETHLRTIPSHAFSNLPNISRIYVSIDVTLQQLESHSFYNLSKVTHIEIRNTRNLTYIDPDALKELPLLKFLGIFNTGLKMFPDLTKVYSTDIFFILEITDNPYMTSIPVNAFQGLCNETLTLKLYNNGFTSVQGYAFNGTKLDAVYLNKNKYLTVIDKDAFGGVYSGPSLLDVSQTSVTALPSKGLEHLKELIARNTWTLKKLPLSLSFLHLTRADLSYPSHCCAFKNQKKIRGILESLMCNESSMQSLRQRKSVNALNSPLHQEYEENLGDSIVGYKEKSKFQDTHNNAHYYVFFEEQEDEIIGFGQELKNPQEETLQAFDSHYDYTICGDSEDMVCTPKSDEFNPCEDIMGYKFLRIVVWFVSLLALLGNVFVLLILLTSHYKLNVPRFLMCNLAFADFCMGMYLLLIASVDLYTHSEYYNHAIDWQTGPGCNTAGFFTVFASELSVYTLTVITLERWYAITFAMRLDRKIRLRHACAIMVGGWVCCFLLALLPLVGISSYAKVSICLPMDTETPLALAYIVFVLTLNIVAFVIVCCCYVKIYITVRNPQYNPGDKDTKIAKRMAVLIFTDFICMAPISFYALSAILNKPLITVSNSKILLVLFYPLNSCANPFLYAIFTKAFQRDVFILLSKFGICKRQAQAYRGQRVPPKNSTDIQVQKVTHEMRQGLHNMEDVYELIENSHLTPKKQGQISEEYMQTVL

Structure (SMILES) | outcome | activity change, negative = inhibition
CC(C)(C)C(=O)CCc1ccc(Cl)cc1 | inactive | 
CCOC(=O)CC(C(C)=O)C(C)=O | inactive | 
CC(C)(C)c1ccc(C(=O)CCCCl)cc1 | inactive | 
C/C(=N\O)c1ccc(OCC(=O)N2CCCCC2)cc1 | inactive | 
O=C(O)Cc1c(Cl)ccc(Cl)c1Cl | inactive | 
CCCCCCCCCCCCCCCC/C=C/C1CC(=O)OC1=O (stereo not given) | inactive | 
COC(=O)c1ccc(C(=O)O)cc1 | inactive | 
CC(O)C(CO)C(C)O (stereo not given) | inactive | 
c1cc2ccc3ccc4ccc5cccc6c(c1)c2c3c4c56 |  | -1.71% [at 3.27 µM]
CC/C=C\CCOC(=O)c1ccccc1 | inactive | 
CSC(=O)c1cccc2nnsc12 | inactive | 
C=CCCCCCCCCCCCCCC |  | 0.749% [at 19 µM]
Cc1cccc(N)n1 | inactive | 
CN(C)CCC[C@@]1(c2ccc(F)cc2)OCc2cc(C#N)ccc21 | inactive | 
CCCCN1C(=O)c2ccccc2C1=O | inactive | 
CCCCCCCCCCCC(C)=O | inactive | 
C[C@]12C=CC(=O)C=C1[C@@H](F)C[C@@H]1[C@@H]2[C@@H](O)C[C@@]2(C)[C@H]1CC[C@]2(O)C(=O)CO | inactive | 
Cc1ccc(S(=O)(=O)NC(=O)NN2CC3CCCC3C2)cc1 (stereo not given) | inactive | 
O=Cc1ccccc1S(=O)(=O)O | inactive | 
CC(C)(C)C(=O)CC(=O)C(C)(C)C | inactive | 

Structure (SMILES) | outcome | activity change, negative = inhibition
CCOC(=O)[C@H](CCc1ccccc1)N[C@H]1CS[C@H](c2cccs2)CN(CC(=O)O)C1=O | inactive | 
O=Cc1ccc(C(=O)O)cc1 | inactive | 
CCCCN=C(N)N=C(N)N | inactive | 
CCO[Si](CC(C)C)(OCC)OCC | inactive | 
CC[C@@]1(c2ccccc2)NC(=O)N(C)C1=O | inactive | 
N=C(N)N | inactive | 
CCCCCCCCCCCCCCCCN(C)C |  | 1.02% [at 8.39 µM]
C=CCN(CC=C)CC=C | inactive | 
CCN(CC)CC(=O)Oc1ccc(NC(C)=O)cc1 | inactive | 
CC(C)OC(=O)C(C(=O)OC(C)C)=C1SC=CS1 | inactive | 
COCCCOc1cc(C[C@@H](C[C@H](N)[C@@H](O)C[C@H](C(=O)NCC(C)(C)C(N)=O)C(C)C)C(C)C)ccc1OC | inactive | 
CC(C)(C)NCC(O)COc1cccc2c1CCC(=O)N2 (stereo not given) | inactive | 
C=CC(=O)OCC[N+](C)(C)C | inactive | 
O=C(O)CCCCCCCCCC(=O)O | inactive | 
CCCCCCCCC1CO1 (stereo not given) | inactive | 
CC12CCCC=C1C(=O)OC2=O (stereo not given) | inactive | 
O=C1Nc2ccccc2C1=O | inactive | 
COC(=O)/C=C(\C)CCC=C(C)C | inactive | 
CCCCCCCCS(=O)(=O)O | inactive | 
Cc1ccc(Br)cc1 | inactive | 
